Assay results taken from PubChem BioAssay AID2016 (NMMLSC, 2009).
Out of some 330,000 compounds screened, about 1,700 (0.52%) were called active.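 Rule for the calls: active = GFP response versus DMSO above a set limit, roughly screen mean plus 3 SD (cut at about 180% in these data); inconclusive = fewer than 70 cells counted for a yeast strain; inactive = the rest.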 The entries come from a sample that favours actives as a whole.

Assay: TOR pathway GLN3 branch reporter MEP2-GFP changes – S. cerevisiae, multiplex flow cytometry, MLPCN library, primary screen (AID 2016);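 note: median GFP fluorescence of the barcode-gated MEP2-GFP cells per well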
Conditions: S. cerevisiae MEP2-GFP strain, 3 h, at 10 µM, active compounds read high

Row | Compound | GFP response vs DMSO
1 | COC1=CC=C2[C@H]3Cc4ccc(OC)c5c4[C@@]2(CCN3C)C1O5 (stereo not given in full) | 106% (inactive)
2 | C/C(CCc1c[nH]c2ccccc12)=N\O | 105% (inactive)
3 | NCCc1c[nH]c2ccc(O)cc12 | 206% [may fluoresce violet] (active)
4 | Cc1cccc2c(CCN)c[nH]c12 | 105% (inactive)
5 | CCCOC(=O)C1C2c3ccccc3C(c3ccccc32)C1C(=O)O (stereo not given) | 99.1% (inactive)
